High-throughput results deposited in PubChem by National Center for Advancing Translational Sciences (NCATS).
A selection: hits, their analogues and other compounds. The true share with any hit is near 11%.
Gal4-VP16 FLuc: Gal4-VP16 reporter inhibition counter-screen; Potency, µM (series often up to 53.6 µM), without a hit: top-dose activity, negative = inhibition, actives largely listed as inhibitors; 310,000 tested, 3.5% active; Drosophila S2 Gal4-VP16 UAS-luciferase, luminescence, 20 h;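 further: Gal4-VP16 expression switched on by copper sulfate through the metallothionein promoter; potency means the concentration at half of the fitted maximal effect; on the % scale 0 is the no-effect control and ±100 the full control effect; nearly all actives have a fitted effect of over 50% in size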
MCF10A rerep: DNA re-replication induction in MCF 10a cells; MCF 10A DNA re-replication, Hoechst nuclear intensity, 48 h; Potency, µM (doses to about 46.1 µM), for inactives: at the top dose activity, positive = re-replication, most hits filed as activators; 350,000 tested, 2.9% active; further: potency means the concentration at half of the fitted maximal effect; % of control where 0% means no effect; nearly all actives have a fitted effect of over 50% in size
SW480 rereplic: inducers of DNA re-replication in SW480 colon cancer cells. SW480 DNA re-replication, Hoechst DNA content imaging, 48 h. Potency, µM (series often up to 46.1 µM), inactives show at the top dose re-replication activation, most hits filed as activators. 340,000 tested, 1.8% active. AID 624297; further: potency means the concentration at half of the fitted maximal effect; % of control where 0% means no effect; nearly all actives have a fitted effect of over 55% in size
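First, 250 cells per well were seeded. Next, compound or vehicle (23 nL) was pinned in, plates sat 48 hr at 37 C. Finally Hoechst was added for 40 min before fluorescence scanning.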
IL-1B inflam inh: inflammasome signaling inhibition, IL-1 beta readout; 360,000 tested, 4.7% active; activity change, % at 57.5 µM; THP-1 LPS/ATP IL-1B secretion, AlphaLISA, 16 h; active compounds read low; AID 743279; in the data active means activity change below about -50%; inconclusive means mostly about -30% to -49%; further: on the % scale 0 is the no-effect control and ±100 the full control effect
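THP-1 cells pretreated 1 hr with compounds (up to 57.5 uM final), then stimulated with LPS (250 ng/mL final) plus ATP (1.25 mM final); secreted IL-1B measured by AlphaLISA after 16 hr, decreased signal indicating inhibition.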
RORgamma inh: ROR gamma (mouse) transcription inhibition; Drosophila S2 Gal4-RORgamma UAS-luciferase reporter, 20 h; Potency, µM (titrated, usually from 53.6 µM), for the others: at the top dose activity change, negative = inhibition, usual class: inhibitors; 310,000 tested, 5.4% active; further: potency means the concentration at half of the fitted maximal effect; on the % scale 0 is the no-effect control and ±100 the full control effect; nearly all actives have a fitted effect of over 60% in size
Target sequence (P51450 whole entry, looked up, the tested form may be a part): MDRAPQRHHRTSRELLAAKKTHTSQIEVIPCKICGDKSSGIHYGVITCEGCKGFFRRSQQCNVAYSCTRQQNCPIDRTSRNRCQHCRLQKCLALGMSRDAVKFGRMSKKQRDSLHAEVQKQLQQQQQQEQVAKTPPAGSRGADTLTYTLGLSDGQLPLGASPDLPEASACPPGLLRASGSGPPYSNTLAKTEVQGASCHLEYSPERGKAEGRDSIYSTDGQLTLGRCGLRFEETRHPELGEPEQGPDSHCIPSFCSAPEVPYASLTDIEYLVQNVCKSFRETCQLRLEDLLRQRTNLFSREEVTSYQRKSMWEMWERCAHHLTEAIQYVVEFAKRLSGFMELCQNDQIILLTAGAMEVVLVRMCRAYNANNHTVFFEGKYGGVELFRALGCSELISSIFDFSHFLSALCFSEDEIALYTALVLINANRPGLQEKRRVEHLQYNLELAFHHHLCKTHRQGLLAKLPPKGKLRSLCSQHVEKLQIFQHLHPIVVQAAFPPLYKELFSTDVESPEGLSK
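ROR gamma transcriptional activity was tracked as Gal4-UAS luciferase output in stably transfected Drosophila Schneider cells, with compound added 1 hr before 700 uM copper sulfate induction and a 20 hr ambient-temperature incubation.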
The depositor's hits bear a star; i = inactive; u = inconclusive; x = not tested or not shown; [ ] = remark or other dose. Unless noted, the call rests on the fitted dose curve; in most records, active means well fitted curve in the direction sought with a large enough effect; inconclusive means small, poorly fitted or top-dose-only effect, or another doubt; inactive means no such curve, though single readings can be large; an effect the other way counts as inactive or inconclusive.

SMILES | Gal4-VP16 FLuc | MCF10A rerep | SW480 rereplic | IL-1B inflam inh | RORgamma inh
Clc1cccc(-c2cc3nc4c(c(NCc5ccco5)n3n2)CCCC4)c1 | -7% | 23% | u | -96* | u
N/C(=N\OC(=O)c1ccc(Cl)cc1)c1ccccn1 | 10µM* | 1% | u | -23 | 8.9µM*
O=C(c1ccc(Cn2cc(Br)cn2)cc1)N1CCN(c2ccccc2)CC1 | 6% | 21µM* | 15µM* | -11 | 19%
COC(=O)c1cn(NC(=O)c2cc([N+](=O)[O-])ccc2F)c(=O)c2ccccc12 | 4% | 4.6µM* | u | -93* | -41%
NC(Cc1ccc(F)cc1)c1csc(Nc2cc(NCc3ccco3)ncn2)n1 (configuration not stated) | x | x | x | -55* | x
Cc1noc(C)c1COc1ccc(C(=O)NCCc2ccccn2)cc1 | u | 3.3µM* | 5% | 16 | 15%
Cc1ccc(C)c(CSc2ccc3nnc(-c4ccccn4)n3n2)c1 | -14% | 7% | -8% | -70* | -12%
C=CCn1c(SCC(C)=O)nc2scc(-c3ccco3)c2c1=O | u | u | u | -5 | u
O=C(Cn1ncn2c(cc3ccccc32)c1=O)NCc1ccco1 | -9% | 1% | 26% | 21 | 5.6µM*
COc1ccc(C(=O)N2CCC3(CC2)CCN(c2ccncc2)CC3)cc1 | -12% | x | x | x | -24%
CC1=C/C(=N\NC(=O)c2ccccc2)CC1 | u | 4% | -3% | 0 | 13µM*
CSc1ccc(CN(C)Cc2nc3cc(C(F)(F)F)ccc3c(=O)[nH]2)cc1 | u | 15% | -10% | 10 | 13µM*
Cc1cc(NC(=O)CC2CCCC2)n(-c2nc3ccccc3[nH]2)n1 | 3.5µM* | u | -2% | -9 | 1.8µM*
COc1cccc(C=C(C#N)C(=O)c2ccccc2)c1 | x | x | x | 23 | x
CCCn1c(CCNc2nc(-c3cccc(Br)c3)cs2)nc2ccccc21 | x | -5% | 4% | 23 | x
CC(CCc1ccccc1)NC(=O)CN1CCOc2ccccc21 (configuration not stated) | x | 12% | 10% | 3 | x
COc1cccc(C(=O)NNC(=O)c2ccc3ccccc3c2O)c1 | x | u | u | 51 | x
CN(C)CCCN(Cc1cc2cc3c(cc2[nH]c1=O)OCO3)C(=S)Nc1cccc(Cl)c1 | u | 16µM* | u | -102* | 21%
NC(=S)N=Nc1c(O)n(Cc2ccccc2)c2ccccc12 | u | 15% | -7% | 11 | 3.2µM*
CC(Cc1ccccc1)C(=O)NCCc1c[nH]c2ccccc12 (configuration not stated) | -15% | x | x | x | u
CCC(C)(C)C(=O)Nc1cc([N+](=O)[O-])ccc1Cl | -2% | 22% | 0% | 3 | -11%
O=C(O)c1ccc(-c2c3nc(c(-c4ccc(C(=O)O)cc4)c4ccc([n-]4)c(-c4ccc(C(=O)O)cc4)c4nc(c(-c5ccc(C(=O)O)cc5)c5ccc2[n-]5)C=C4)C=C3)cc1.[Mn+3] | 4% | x | x | x | -17%
CC(C)C1=CC(=Nc2ccc(S(N)(=O)=O)cc2)C=C(C(C)C)C1=O | -13% | u | -4% | -57* | 1%
CCOc1ccc(N=C2SCCCN2C(=O)c2c(CC)noc2C)cc1 | -2% | 3% | -4% | 3 | -6%
Cc1cc(C)nc(Nc2nc(C(N)Cc3ccc(F)cc3)cs2)n1 (configuration not stated) | x | x | x | -8 | x
Cc1ccc(Cl)cc1NC(=O)CCNC(=O)N1CC(=O)Nc2ccccc21 | -3% | 12% | u | 36 | 11%
N#C/C(=N\Nc1ccc(Cl)cc1)C(=O)c1ccccc1 | u | 23µM* | 10% | -52* | u
O=c1[nH]c(=O)n(Cc2ccco2)c2c1C(C(F)(F)F)(C(F)(F)F)N=C(CCc1ccccc1)N2 | -12% | u | 24% | u | u
O=C(O)c1ccc(C2CCCCC2)cn1 | u | 20% | -31% | -2 | 7.9µM*
O=C(c1cc2nc(-c3ccccc3)cc(C(F)(F)F)n2n1)N1CCCC1 | x | 4% | -4% | -28 | x
